Common to all, as to assay: DAPPL (digital affinity profiling via proximity ligation, sequencing); 10 mM Tris-HCl pH 7.5, 50 mM NaCl, 1 mM DTT, 4% glycerol, room temperature, 30 min; GST-TFs on glutathione beads, 16-mer random dsDNA library, 0.1% formaldehyde crosslink after washing; high values mean tight binding
One assay has as its target T1, FEV (Homo sapiens, UniProt Q99581 1-238).
T1 sequence: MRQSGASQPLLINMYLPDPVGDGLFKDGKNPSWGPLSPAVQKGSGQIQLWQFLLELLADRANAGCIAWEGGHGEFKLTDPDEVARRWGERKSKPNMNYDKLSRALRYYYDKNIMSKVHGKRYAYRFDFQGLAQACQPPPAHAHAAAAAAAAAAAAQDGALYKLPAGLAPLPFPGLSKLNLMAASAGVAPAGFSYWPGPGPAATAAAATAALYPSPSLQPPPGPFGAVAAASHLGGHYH
The following applies: protein: recombinant; tags: N-terminal GST; dsDNA, one strand shown. Put shortly:
(§1)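 Binding signal is each hexamer's read frequency for a factor divided by its frequency in the tag-only sample. The factors were GST-fused human transcription factors from yeast, captured on glutathione beads, DNA-barcoded and pooled with that sample. Pools were incubated with 200 nmole of a random double-stranded 16-mer DNA library in Tris/NaCl/DTT/glycerol buffer at room temperature for 30 min, then washed, crosslinked with 0.1% formaldehyde, proximity-ligated with BsaI/T4 ligase (1 h, 37 °C), PCR-amplified and sequenced on an Illumina NextSeq500.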

Another assay concerns the target ETV5 (Homo sapiens, UniProt P41161 1-510). The note with it: protein: recombinant; tags: N-terminal GST; dsDNA, one strand shown. Put shortly: as §1
The target of the next assay is HSF1 (Homo sapiens, UniProt Q00613 1-529). The following applies: protein: recombinant; tags: N-terminal GST; chain copies: 3; dsDNA, one strand shown. Put shortly:
as §1

The next assay has as its target T2, SPIC (Homo sapiens, UniProt Q8N5J4 1-248).
T2 sequence: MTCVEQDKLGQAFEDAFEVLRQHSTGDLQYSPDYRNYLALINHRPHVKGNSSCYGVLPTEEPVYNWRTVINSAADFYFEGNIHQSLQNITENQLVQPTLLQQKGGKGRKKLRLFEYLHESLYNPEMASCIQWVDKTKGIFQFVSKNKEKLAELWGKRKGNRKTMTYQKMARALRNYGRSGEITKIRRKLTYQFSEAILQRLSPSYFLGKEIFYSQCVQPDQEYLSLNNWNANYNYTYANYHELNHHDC
The note with it: protein: recombinant; tags: N-terminal GST; dsDNA, one strand shown. Put shortly: as §1

For the next assay, the target named is ELF4 (Homo sapiens, UniProt Q99607 1-663). The note with it: protein: recombinant; tags: N-terminal GST; dsDNA, one strand shown. Put shortly:
as §1

The target of the next assay is T3, ELK4 (Homo sapiens, UniProt P28324-2 1-405).
T3 sequence: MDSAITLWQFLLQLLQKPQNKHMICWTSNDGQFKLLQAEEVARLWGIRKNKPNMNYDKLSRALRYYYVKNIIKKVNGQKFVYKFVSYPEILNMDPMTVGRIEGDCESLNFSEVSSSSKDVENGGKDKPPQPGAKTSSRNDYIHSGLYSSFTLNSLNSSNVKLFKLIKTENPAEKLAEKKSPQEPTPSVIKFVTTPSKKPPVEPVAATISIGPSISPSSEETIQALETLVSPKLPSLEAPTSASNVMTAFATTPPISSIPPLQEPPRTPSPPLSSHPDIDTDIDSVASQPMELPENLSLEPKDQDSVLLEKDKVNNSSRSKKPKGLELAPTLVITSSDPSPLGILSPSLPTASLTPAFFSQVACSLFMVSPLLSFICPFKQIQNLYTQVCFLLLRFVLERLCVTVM
The following applies: protein: recombinant; tags: N-terminal GST; dsDNA, one strand shown. Put shortly:
as §1

Another assay addresses T4, ETV2 (Homo sapiens, UniProt O00321 1-342).
T4 sequence: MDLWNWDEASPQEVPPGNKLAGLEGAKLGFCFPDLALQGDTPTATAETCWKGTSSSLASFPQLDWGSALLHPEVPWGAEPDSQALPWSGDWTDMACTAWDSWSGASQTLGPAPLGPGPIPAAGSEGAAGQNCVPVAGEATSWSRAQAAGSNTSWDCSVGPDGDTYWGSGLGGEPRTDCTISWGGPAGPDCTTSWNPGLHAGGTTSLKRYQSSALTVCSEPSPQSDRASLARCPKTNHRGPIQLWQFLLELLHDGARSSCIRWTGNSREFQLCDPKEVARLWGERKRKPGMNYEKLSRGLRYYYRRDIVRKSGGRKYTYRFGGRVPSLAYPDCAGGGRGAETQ
The following applies: protein: recombinant; tags: N-terminal GST; dsDNA, one strand shown. Put shortly:
as §1

A further assay has as its target T5, ELF3 (Homo sapiens, UniProt P78545 1-371).
T5 sequence: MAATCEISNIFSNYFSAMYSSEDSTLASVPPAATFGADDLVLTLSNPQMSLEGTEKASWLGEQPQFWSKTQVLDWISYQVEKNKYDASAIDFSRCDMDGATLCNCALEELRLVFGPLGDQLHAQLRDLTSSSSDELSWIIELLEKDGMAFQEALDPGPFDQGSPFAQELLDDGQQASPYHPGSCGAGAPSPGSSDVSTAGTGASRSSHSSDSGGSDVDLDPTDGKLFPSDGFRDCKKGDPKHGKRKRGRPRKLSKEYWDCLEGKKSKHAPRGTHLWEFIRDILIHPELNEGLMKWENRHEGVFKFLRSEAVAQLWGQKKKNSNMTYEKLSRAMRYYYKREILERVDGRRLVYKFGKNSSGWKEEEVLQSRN
The following applies: protein: recombinant; tags: N-terminal GST; dsDNA, one strand shown. Put shortly: as §1

Another assay has as its target CRX (Homo sapiens, UniProt O43186 1-299). The following applies: protein: recombinant; tags: N-terminal GST; dsDNA, one strand shown. Put shortly: as §1
Another assay concerns the target ETV1 (Homo sapiens, UniProt P50549 1-477). The note with it: protein: recombinant; tags: N-terminal GST; dsDNA, one strand shown. Put shortly:
as §1

The next assay concerns the target T6, ERF (Homo sapiens, UniProt P50548 1-548).
T6 sequence: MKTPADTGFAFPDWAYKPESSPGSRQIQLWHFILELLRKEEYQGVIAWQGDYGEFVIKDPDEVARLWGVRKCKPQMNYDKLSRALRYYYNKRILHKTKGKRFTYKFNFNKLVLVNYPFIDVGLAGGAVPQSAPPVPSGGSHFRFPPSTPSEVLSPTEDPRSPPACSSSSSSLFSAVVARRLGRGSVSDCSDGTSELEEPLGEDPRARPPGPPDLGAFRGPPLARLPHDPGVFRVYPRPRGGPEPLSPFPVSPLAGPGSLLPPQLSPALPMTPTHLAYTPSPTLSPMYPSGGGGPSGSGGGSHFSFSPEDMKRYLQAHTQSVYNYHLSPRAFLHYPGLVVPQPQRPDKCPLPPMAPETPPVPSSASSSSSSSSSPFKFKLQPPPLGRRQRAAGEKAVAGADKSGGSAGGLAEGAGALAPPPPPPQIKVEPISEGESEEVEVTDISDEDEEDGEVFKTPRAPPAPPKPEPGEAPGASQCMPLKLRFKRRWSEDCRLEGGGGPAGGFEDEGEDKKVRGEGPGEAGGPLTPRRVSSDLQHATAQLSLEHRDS
The following applies: protein: recombinant; tags: N-terminal GST; dsDNA, one strand shown. Put shortly: as §1

The next assay deals with T7, ETV3L (Homo sapiens, UniProt Q6ZN32 1-361).
T7 sequence: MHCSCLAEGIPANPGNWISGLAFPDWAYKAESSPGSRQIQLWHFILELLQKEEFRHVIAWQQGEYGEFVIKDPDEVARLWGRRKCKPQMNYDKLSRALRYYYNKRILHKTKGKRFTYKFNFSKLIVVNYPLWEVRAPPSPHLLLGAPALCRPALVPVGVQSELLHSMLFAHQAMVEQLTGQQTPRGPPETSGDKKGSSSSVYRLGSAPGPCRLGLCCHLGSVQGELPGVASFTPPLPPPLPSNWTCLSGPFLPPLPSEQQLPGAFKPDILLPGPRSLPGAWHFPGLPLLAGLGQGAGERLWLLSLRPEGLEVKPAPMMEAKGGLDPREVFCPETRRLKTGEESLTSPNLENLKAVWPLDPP
The note with it: protein: recombinant; tags: N-terminal GST; dsDNA, one strand shown. Put shortly:
as §1

The target of the next assay is T8, ETS2 (Homo sapiens, UniProt P15036 1-469).
T8 sequence: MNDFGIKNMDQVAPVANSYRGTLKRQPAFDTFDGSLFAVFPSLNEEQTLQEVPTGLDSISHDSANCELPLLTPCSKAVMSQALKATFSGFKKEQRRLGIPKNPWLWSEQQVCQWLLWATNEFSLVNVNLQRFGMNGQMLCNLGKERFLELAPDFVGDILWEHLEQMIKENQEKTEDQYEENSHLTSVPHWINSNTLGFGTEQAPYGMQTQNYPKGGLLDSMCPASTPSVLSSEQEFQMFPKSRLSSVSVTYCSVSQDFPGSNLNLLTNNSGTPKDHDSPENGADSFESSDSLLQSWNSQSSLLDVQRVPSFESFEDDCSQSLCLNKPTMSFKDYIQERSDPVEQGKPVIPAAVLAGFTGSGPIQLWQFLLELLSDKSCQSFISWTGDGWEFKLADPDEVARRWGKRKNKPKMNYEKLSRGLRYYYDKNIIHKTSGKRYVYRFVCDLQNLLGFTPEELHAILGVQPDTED
The note with it: protein: recombinant; tags: N-terminal GST; dsDNA, one strand shown. Put shortly:
as §1

The next assay concerns the target T9, SPDEF (Homo sapiens, UniProt O95238 1-335).
T9 sequence: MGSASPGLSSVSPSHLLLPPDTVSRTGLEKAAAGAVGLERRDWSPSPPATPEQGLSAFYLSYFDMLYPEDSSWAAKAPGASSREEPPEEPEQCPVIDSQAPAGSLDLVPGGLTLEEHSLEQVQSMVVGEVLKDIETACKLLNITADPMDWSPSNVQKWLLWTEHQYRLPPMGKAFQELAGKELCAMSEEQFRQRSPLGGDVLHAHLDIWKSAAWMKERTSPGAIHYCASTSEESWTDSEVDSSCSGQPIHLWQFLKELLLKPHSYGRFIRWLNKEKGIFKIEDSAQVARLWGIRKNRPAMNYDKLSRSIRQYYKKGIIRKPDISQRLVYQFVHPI
The following applies: protein: recombinant; tags: N-terminal GST; dsDNA, one strand shown. Put shortly:
as §1

The target in the next assay is T10, ETV7 (Homo sapiens, UniProt Q9Y603 1-341).
T10 sequence: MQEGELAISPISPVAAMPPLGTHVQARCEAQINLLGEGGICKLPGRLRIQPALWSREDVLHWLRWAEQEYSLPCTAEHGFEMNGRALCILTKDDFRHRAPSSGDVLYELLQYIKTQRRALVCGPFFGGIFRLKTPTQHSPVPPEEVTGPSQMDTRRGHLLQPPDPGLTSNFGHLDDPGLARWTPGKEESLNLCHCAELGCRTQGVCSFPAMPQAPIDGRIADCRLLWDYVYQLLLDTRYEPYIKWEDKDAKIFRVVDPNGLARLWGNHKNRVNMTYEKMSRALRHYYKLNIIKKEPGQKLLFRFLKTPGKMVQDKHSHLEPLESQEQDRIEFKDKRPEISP
The following applies: protein: recombinant; tags: N-terminal GST; dsDNA, one strand shown. Put shortly: as §1

Another assay concerns the target T11, ELF5 (Homo sapiens, UniProt Q9UKW6-2 1-255).
T11 sequence: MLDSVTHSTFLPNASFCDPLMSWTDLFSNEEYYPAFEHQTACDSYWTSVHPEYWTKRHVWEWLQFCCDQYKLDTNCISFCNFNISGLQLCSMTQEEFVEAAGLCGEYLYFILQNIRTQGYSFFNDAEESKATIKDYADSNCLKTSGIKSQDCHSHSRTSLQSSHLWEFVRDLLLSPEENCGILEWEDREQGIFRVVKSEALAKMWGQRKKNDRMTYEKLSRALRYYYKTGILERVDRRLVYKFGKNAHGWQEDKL
The following applies: protein: recombinant; tags: N-terminal GST; dsDNA, one strand shown. Put shortly:
as §1

The next assay deals with T12, ETV3 (Homo sapiens, UniProt P41162-2 1-143).
T12 sequence: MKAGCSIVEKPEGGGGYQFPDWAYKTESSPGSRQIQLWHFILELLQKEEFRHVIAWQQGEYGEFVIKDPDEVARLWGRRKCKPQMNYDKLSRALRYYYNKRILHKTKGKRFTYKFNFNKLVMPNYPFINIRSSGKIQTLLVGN
The following applies: protein: recombinant; tags: N-terminal GST; dsDNA, one strand shown. Put shortly:
as §1

A further assay addresses ETV6 (Homo sapiens, UniProt P41212 1-452). The note with it: protein: recombinant; tags: N-terminal GST; dsDNA, one strand shown. Put shortly: as §1

Sequence of ETV5 (P41161 whole entry): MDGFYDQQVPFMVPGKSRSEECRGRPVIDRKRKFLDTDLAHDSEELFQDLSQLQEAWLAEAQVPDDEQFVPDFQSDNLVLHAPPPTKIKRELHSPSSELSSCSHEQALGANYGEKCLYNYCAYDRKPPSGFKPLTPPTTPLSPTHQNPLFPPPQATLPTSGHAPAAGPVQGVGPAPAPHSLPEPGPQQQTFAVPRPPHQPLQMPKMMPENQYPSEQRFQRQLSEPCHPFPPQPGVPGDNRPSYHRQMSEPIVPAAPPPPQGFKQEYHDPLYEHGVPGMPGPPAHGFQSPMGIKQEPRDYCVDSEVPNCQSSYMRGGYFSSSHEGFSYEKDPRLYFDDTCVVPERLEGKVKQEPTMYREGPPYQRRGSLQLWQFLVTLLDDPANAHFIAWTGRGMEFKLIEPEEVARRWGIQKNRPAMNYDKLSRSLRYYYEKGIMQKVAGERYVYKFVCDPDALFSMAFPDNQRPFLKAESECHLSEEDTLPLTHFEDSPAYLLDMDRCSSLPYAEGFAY
Sequence of CRX (O43186 whole entry): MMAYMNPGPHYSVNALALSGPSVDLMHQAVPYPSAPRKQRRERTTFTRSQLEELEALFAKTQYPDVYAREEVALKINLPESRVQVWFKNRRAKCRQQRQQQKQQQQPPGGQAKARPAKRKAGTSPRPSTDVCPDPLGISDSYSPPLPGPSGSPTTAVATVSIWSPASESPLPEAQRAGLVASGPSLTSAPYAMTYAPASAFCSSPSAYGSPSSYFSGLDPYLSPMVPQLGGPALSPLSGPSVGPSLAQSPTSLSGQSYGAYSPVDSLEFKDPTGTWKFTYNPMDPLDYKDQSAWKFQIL
Sequence of ELF4 (Q99607 whole entry): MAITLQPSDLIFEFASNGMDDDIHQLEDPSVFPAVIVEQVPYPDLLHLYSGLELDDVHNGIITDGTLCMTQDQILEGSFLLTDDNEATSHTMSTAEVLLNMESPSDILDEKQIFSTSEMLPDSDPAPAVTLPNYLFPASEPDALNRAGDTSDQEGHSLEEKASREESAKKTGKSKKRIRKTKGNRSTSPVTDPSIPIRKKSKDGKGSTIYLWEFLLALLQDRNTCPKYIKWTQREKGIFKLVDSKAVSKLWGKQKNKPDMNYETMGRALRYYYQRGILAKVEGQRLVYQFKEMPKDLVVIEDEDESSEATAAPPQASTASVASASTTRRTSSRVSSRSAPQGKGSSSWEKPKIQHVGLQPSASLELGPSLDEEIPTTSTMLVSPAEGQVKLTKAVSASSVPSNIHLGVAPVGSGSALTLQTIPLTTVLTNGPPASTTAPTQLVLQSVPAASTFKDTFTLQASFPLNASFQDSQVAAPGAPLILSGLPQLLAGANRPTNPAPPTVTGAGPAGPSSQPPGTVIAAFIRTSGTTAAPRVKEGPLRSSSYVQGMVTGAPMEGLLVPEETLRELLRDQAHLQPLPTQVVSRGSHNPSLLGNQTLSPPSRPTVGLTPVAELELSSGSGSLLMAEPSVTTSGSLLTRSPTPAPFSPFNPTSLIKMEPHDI
Sequence of ETV1 (P50549 whole entry): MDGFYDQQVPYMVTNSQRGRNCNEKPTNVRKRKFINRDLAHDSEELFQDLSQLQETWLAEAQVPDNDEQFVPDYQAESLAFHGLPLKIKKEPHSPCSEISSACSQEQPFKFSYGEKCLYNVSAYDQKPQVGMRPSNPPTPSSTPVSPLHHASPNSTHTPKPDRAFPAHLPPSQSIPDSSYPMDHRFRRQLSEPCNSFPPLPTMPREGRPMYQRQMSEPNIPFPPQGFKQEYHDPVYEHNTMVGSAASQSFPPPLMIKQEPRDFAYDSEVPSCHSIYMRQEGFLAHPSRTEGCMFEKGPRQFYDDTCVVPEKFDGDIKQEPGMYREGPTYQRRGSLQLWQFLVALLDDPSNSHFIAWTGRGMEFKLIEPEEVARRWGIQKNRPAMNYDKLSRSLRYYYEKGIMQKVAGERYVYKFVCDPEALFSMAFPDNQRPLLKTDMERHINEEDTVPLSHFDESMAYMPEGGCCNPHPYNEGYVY
Sequence of HSF1 (Q00613 whole entry): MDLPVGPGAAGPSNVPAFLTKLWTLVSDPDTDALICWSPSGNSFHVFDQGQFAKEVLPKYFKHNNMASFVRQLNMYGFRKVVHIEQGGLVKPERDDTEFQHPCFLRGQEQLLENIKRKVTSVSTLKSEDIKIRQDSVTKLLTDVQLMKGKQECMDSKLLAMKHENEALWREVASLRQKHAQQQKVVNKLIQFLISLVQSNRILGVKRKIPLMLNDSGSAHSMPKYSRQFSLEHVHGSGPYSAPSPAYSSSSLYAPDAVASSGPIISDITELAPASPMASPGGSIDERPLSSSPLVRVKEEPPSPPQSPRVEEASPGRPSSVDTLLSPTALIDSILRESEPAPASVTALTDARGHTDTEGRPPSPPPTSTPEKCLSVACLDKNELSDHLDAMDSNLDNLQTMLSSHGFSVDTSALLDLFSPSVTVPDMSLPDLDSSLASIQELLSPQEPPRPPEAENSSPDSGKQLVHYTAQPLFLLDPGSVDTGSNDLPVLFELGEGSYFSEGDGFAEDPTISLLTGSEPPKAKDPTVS
Sequence of ETV6 (P41212 whole entry): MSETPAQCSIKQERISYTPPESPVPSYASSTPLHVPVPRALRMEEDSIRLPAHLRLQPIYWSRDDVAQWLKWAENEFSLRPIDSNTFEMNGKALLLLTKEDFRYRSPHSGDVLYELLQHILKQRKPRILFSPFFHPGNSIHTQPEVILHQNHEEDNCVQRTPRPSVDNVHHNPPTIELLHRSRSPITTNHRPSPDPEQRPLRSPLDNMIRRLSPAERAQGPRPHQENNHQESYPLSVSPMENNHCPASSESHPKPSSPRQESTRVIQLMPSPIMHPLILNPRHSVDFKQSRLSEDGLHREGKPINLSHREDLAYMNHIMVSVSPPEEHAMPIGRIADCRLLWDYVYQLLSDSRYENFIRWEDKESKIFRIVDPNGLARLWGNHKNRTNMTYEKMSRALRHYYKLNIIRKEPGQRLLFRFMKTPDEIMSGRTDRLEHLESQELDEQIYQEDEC

Consider TTCCGA, for which the binding signal with FEV is 1.81 fold enrichment (6-mer frequency, TF over GST control); with ETV5, 1.57 fold enrichment (6-mer frequency, TF over GST control); with HSF1, 1.35 fold enrichment (6-mer frequency, TF over GST control); with SPIC it was 1.61 fold enrichment (6-mer frequency, TF over GST control); with ELF4, 1.44 fold enrichment (6-mer frequency, TF over GST control); with ELK4, 1.46 fold enrichment (6-mer frequency, TF over GST control). In addition, the binding signal is 1.7 fold enrichment (6-mer frequency, TF over GST control) in the assay with ETV2; 1.5 fold enrichment (6-mer frequency, TF over GST control) with ELF3; 1.19 fold enrichment (6-mer frequency, TF over GST control) in the assay with CRX; 1.63 fold enrichment (6-mer frequency, TF over GST control) with ETV1; 1.5 fold enrichment (6-mer frequency, TF over GST control) in the assay with ERF; 1.48 fold enrichment (6-mer frequency, TF over GST control) with ETV3L. In addition, the binding signal in the assay with ETS2 was 1.67 fold enrichment (6-mer frequency, TF over GST control); with SPDEF, 1.47 fold enrichment (6-mer frequency, TF over GST control); with ETV7, 1.64 fold enrichment (6-mer frequency, TF over GST control); in the assay with ELF5 it was 1.78 fold enrichment (6-mer frequency, TF over GST control); in the assay with ETV3 it was 1.68 fold enrichment (6-mer frequency, TF over GST control); in the assay with ETV6, 1.85 fold enrichment (6-mer frequency, TF over GST control).
